Data published in PubChem BioAssay (NCI).
About 79,000 compounds went through this panel and 15% of them were active in at least one assay; those are over-represented in the sample as a whole. Values without a mark were called inactive. Active and inactive are the calls of the source. Rule as the data show it: active = growth inhibition above about 70%; inactive = the rest.

Tests used:
[1] = NCI Yeast Anticancer Drug Screen. Data for the rad50 strain (AID 155);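 also: 0% = growth of vehicle-only cultures of the same strain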; settings: S. cerevisiae rad50 strain growth inhibition; at 50.0 µM; stronger effect = higher value
Summary of the method: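 Relative growth inhibition (compound vs vehicle) was measured in yeast with a defined repair-gene alteration.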

[2] = NCI Yeast Anticancer Drug Screen. Data for the mec2-1 strain (AID 157); settings: S. cerevisiae mec2-1 strain, at 50.0 µM, stronger effect = higher value
Summary of the method: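 Mutant yeast (mec2-1) grown with compound; growth inhibition relative to vehicle control reported.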

[3] = NCI Yeast Anticancer Drug Screen. Data for the sgs1 mgt1 strain (AID 161);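 also: 0% = growth of cultures given vehicle only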; settings: S. cerevisiae sgs1 mgt1 strain, at 50.0 µM, stronger effect = higher value
Summary of the method: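 This yeast growth screen uses a strain with defined DNA-repair lesions; compound-treated growth is compared with vehicle-treated growth.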

[4] = NCI Yeast Anticancer Drug Screen. Data for the cln2 rad14 strain (AID 165);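 also: 0% = growth equal to vehicle treated cultures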; settings: S. cerevisiae cln2 rad14 strain, at 50.0 µM, stronger effect = higher value
Summary of the method: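 Readout is yeast growth inhibition versus vehicle-treated controls, using a strain with cln2 and rad14 alterations exposed to compound.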

[5] = NCI Yeast Anticancer Drug Screen. Data for the bub3 strain (AID 167); settings: S. cerevisiae bub3 mutant strain, at 50.0 µM, stronger effect = higher value
Summary of the method: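 Screening used yeast with an engineered genetic alteration affecting cell cycle control. Compound-exposed cultures were compared with vehicle cultures, and reduced growth was taken as inhibition.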

[6] = NCI Yeast Anticancer Drug Screen. Data for the mlh1 rad18 strain (AID 175); settings: S. cerevisiae mlh1 rad18 strain growth inhibition; at 50.0 µM; stronger effect = higher value
Summary of the method: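 Genetically defined yeast (DNA repair-deficient) exposed to compounds; growth inhibition determined relative to vehicle.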

Row | Structure (SMILES) | growth inhibition [1] | growth inhibition [2] | growth inhibition [3] | growth inhibition [4] | growth inhibition [5] | growth inhibition [6]
1 | COc1ccc(-c2nc(SCC(=O)O)n(-c3ccccn3)c2-c2ccc(OC)cc2)cc1 | 70.7% (active) | 66.5% | 82.3% (active) | 83.7% (active) | 42.9% | 77.7% (active)
2 | CCOCCN1CCN(CCOCC)CC1 | -11.9% | -9.75% | -9.65% | -18.4% | 27.6% | 14%
3 | NC(C(=O)O)c1ccccc1 (stereo not given) | -0.85% | -23.4% | -3.85% | -1.9% | -10.7% | -19.5%
4 | CC1OC(O)CC(NC(=O)C(F)(F)F)C1O (stereo not given) | 3.6% | -4.35% | 9.65% | -21.9% | -1.1% | -0.1%
5 | CC1(C)C=CC=C(C(=O)O)C=C1 | -23.1% | -24% | -34.2% | -21.4% | -13.7% | -14.7%
6 | CC1=C(C(c2ccccc2)c2ccccc2)C(=O)c2ccccc2C1=O | -3.35% | -6.5% | 1.45% | 1.5% | -31.8% | -0.7%
7 | COc1cc(/C=C(\C#N)C(N)=C(C#N)C#N)cc(O)c1O | -32.5% | -20.8% | -19.6% | 0.65% | -24.3% | -18.8%
8 | CCSC(C(O)C(O)C(O)C(O)CO)n1cc(C)c(=O)[nH]c1=O (stereo not given) | 3% | 5.45% | -2.85% | -3.7% | 4.2% | -0.25%
9 | CC(=O)OCC1OC(N2C(c3ccccc3)=CC(c3cccs3)C(C#N)=C2S)C(OC(C)=O)C(OC(C)=O)C1OC(C)=O (stereo not given) | 27.4% | 28.9% | 40.6% | 18% | 46.2% | 23.3%
10 | O=C(O)CN1C(=O)c2ccc([N+](=O)[O-])cc2C1=O | -3.65% | -0.2% | 2.3% | -8.2% | -16.5% | 4.25%
11 | CCCC[P+](C)(CC[P+](C)(c1ccccc1)c1ccccc1)c1ccccc1 (stereo not given) | 36.3% | 80.8% (active) | 69% | 96.5% (active) | 98.1% (active) | 37.3%
12 | C=C1CCCC(C)(C)C1CC/C(C)=C/CC/C(C)=C/CO (stereo not given) | -0.75% | -1.45% | 12.7% | 8.4% | 8.75% | 12.1%
13 | O=C(O)CNC(=O)NC(Cc1ccccc1)C(=O)O (stereo not given) | 9.1% | 12.4% | -0.45% | 71.5% (active) | 18.6% | 8%
14 | CCC(=O)N(C)[C@@H]1Oc2ccc(O)cc2[C@]1(C)c1cc(O)ccc1O | 0.35% | 2.25% | 14.8% | 19.9% | 6.7% | 9.95%
15 | CC(=O)Nc1ccc2c(c1)Cc1cccc(O)c1-2 | 0.65% | -7.15% | 15.9% | -29.9% | 1.75% | 10.1%
16 | O=C(Cc1ccccc1)NN1C(=O)C(Cl)C1c1ccccc1 (stereo not given) | -10.3% | 15.2% | -12.5% | 4.8% | -5% | -2.3%
17 | CCN(Cc1ccc(C(=O)OC)cc1)c1cccc(NC(C)=O)c1 | 33.5% | 6.7% | 29.9% | -9.7% | 20.3% | 34%
18 | O=C1CCC(c2ccccc2)C(O)(C(=O)O)C1 (stereo not given) | 6.45% | -8.1% | -13.9% | -5.1% | -14.3% | -24.9%
19 | COc1cccc(C(=O)O)c1[N+](=O)[O-] | -19.1% | -26.6% | -24% | -46.1% | -6.05% | -1%
20 | CCN(CCO)CCCC(C)Nc1ccnc2cc(Cl)ccc12 (stereo not given) | -43.2% | -66.5% | -33.4% | -132% | -45.9% | -63.4%

Row | Structure (SMILES) | growth inhibition [1] | growth inhibition [2] | growth inhibition [3] | growth inhibition [4] | growth inhibition [5] | growth inhibition [6]
21 | Clc1ccc(N=Cc2ccc(C=Nc3ccc(Cl)cc3)cc2)cc1 | 8% | 9.25% | 24.1% | 21.6% | 15% | 19.9%
22 | O=c1cc(Nc2ccc(Cl)cc2)[nH]c(=O)[nH]1 | -1.45% | -5.45% | -5.55% | -61.9% | 6.2% | -7.65%
23 | CCN(CC)c1ccc(NC(=S)Nc2ccc(N(CC)CC)cc2)cc1 | 23.3% | -0.5% | 4.95% | -66% | 22.2% | -22.9%
24 | O=C1c2ccccc2C(=C(c2ccccc2)c2ccccc2)c2ccccc21 | 29.1% | -19.5% | -10.3% | 10.6% | 5.35% | -4.75%
25 | Cc1cccc(CN)n1 | -2.55% | -29.2% | 17.4% | 4.05% | -5.85% | 2.15%
26 | CC(=O)OCC(=O)O[C@@H]1[C@H]2[C@@H](OC(=O)c3ccccc3)[C@@H](C)C[C@]2(O)[C@H](OC(C)=O)[C@@]2(C)C(OC(C)=O)[C@]1(OC(C)=O)C[C@H]1C(=O)C(C)(C)C[C@@H]12 (stereo not given in full) | -39.6% | -33% | -36.5% | -28.9% | -41.5% | -61%
27 | CCOC(=O)C(C)c1nc2cc(N3CCOCC3)c(F)cc2[nH]c1=O (stereo not given) | 24.6% | -7.55% | 11.7% | 28.6% | 5.7% | 4.95%
28 | C/C(=C\c1ccc(OCCN2CCOCC2)cc1)c1ccc2c(c1)C(C)(C)CCC2(C)C | -3.2% | -11.9% | 16.1% | -4.95% | -20.6% | -25.9%
29 | CC1CC(=O)CCC2(C)C(OC(C)(C)C)CCC12 (stereo not given) | 14.7% | -1.75% | -5.75% | 9.15% | 33.2% | 21.1%
30 | CC(=O)NC(=O)CCc1ccccc1 | -12.2% | -12.7% | -20.3% | -26.1% | -8.15% | -6%
31 | Cc1ccc(S(=O)(=O)N(CCOS(C)(=O)=O)CCOS(C)(=O)=O)cc1 | 12.3% | -13.2% | -0.8% | -2.1% | 9.45% | 5.25%
32 | COc1cc2c(cc1OC)[C@H]1C(COC(=O)Nc3ccccc3)CN1CC2 (stereo not given in full) | -28.9% | -0.7% | -42.7% | -9.75% | -30.6% | -49.1%
33 | CC(=O)NCC(O)C(O)C(O)C(O)COC(=O)c1ccccc1 (stereo not given) | 6.6% | -1.25% | 19.2% | -6.45% | -2.15% | -5%
34 | COCCOCOC(C)(C)[C@H](CCO)O[Si](c1ccccc1)(c1ccccc1)C(C)(C)C | 91.9% (active) | 96.5% (active) | 37.6% | 91.6% (active) | 91.4% (active) | 95.8% (active)
35 | CN(C)/C=C/c1nnnn1-c1ccc(I)cc1 | 4.5% | 12.9% | 24.8% | 7.45% | 28.8% | 34.6%
36 | CNSC1CCC2(C)C(=CCC3C2CCC2(C)C(C(C)CCCC(C)C)CCC32)C1 (stereo not given) | -1.3% | 1.7% | -9.6% | -5.05% | -3% | 10%
37 | CC1CCCCN1Cc1ccccc1COC(=O)c1ccc([N+](=O)[O-])cc1 (stereo not given) | 10.6% | -5.05% | 4.8% | -29.1% | 4.05% | 18.6%
38 | CCOC(=O)c1ccc(N(N=O)C(C)C)cc1 | 5.3% | 5.15% | 9.6% | -16% | 1.25% | 5.15%
39 | CCOC(=O)CC1C(O)C(=O)N(C)C1c1ccccc1 (stereo not given) | 21% | -8.05% | 1.75% | 42.3% | 9% | -50.4%
40 | O=C(c1ccc(Cl)cc1)c1ccc(OCCSCCCCCCCCCCSCCOc2ccc(C(=O)c3ccc(Cl)cc3)cc2)cc1 | -43.1% | -27.7% | -35.1% | -9.4% | -38.6% | -30.9%
